Screening results (PubChem)
FLuc modulator – qHTS profiling assay for firefly luciferase inhibitor/activator using purifed enzyme and Km concentrations of substrates (counterscreen for miR-21 project). purified FLuc, Km substrates, luminescence inhibition. Potency, µM (top dose mostly 57.5 µM), without a hit: at the highest dose activity change, negative = inhibition, usual class: inhibitors. 6.9% of 360,000 active. AID 588342, 2011;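 also: plate controls were vehicle for no effect and reference inhibitor for full effect; nearly all actives have a fitted effect of over 55% in size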
Target sequence (P08659 whole entry, looked up): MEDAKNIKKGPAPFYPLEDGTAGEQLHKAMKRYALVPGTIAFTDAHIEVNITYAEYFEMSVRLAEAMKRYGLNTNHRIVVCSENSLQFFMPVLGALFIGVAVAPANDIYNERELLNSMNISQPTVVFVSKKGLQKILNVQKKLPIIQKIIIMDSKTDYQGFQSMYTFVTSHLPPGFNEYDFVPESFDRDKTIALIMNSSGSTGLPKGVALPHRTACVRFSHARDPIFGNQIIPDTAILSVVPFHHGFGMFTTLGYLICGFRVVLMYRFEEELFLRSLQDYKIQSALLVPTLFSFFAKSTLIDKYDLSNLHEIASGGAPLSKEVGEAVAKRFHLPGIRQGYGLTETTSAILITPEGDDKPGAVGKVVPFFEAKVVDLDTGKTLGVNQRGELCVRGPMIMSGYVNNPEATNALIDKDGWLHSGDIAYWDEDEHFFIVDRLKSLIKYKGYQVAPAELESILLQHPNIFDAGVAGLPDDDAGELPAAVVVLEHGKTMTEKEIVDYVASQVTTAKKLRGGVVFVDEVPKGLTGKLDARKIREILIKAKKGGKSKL
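Purified P. pyralis luciferase (10nM final) with 10uM D-luciferin and 10uM ATP (Km levels) in 50mM Tris acetate pH 7.5, 10mM Mg acetate, 0.01% Tween-20, 0.05% BSA; qHTS 6-point titration, ~60 µM downward; luminescence read.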
NPC1 promoter act – qHTS Assay for NPC1 Promoter Activators | Huh7 NPC1 promoter luciferase reporter, 24 h | 2.4% of 320,000 active | Potency, µM (doses to about 9.22 µM), for the others: top-dose activation, most hits filed as activators; also: % of control where 0% means no effect; nearly all actives have a fitted effect of over 60% in size
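Compounds in DMSO were transferred onto Huh7 NPC1-luciferase reporter cells pre-incubated 2 h; after 24 h at 37 °C, Amplite reagent was dispensed and luminescence recorded 10 min later.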
SMN2 splice up – qHTS Assay for Enhancers of SMN2 Splice Variant Expression; Potency, µM (series often up to 46.1 µM), for the others: at the top dose activity change, positive = activation, hits mostly activators; HEK293 SMN2-luciferase splicing reporter, luminescence, 30-36 h; AID 1458, 2008; 2.8% of 210,000 active; also: % of control where 0% means no effect; nearly all actives have a fitted effect of over 55% in size
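qHTS luciferase splicing reporter: luminescence rises when SMN2 exon 7 is included in transfected HEK293 cells. Compound exposure lasted 30-36 h at 37C, with 4.5 mM final sodium butyrate as control, followed by a ONE-Glo read.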
ELG1 genotox – qHTS screen for small molecules that induce genotoxicity in human embryonic kidney (HEK293T) cells expressing luciferase-tagged ELG1; HEK293T ELG1-luciferase reporter, luminescence, 16 h; Potency, µM (doses to about 46 µM), without a hit: at the top dose activity change, positive = activation, actives largely listed as activators; AID 504466, 2011; 1.3% of 330,000 active; also: % of control where 0% means no effect; nearly all actives have a fitted effect of over 60% in size
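Quantitative HTS format in 1536-well plates. HEK293T ELG1-luciferase reporter cells receive test compound and are incubated 16 hr at 37 °C, 5% CO2; ONE-Glo added, 30 min room temperature, then luminescence read.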
Rab9 promoter act – qHTS Assay for Rab9 Promoter Activators | Huh7 Rab9 promoter-luciferase reporter, luminescence, 24 h | Potency, µM (titrated, usually from 9.22 µM), without a hit: at the highest dose activation, negative = inhibition, hits mostly activators | 2.8% of 320,000 active | AID 485297, 2010; also: % of control where 0% means no effect; nearly all actives have a fitted effect of over 60% in size
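Steps: seed 1500 Huh7 Rab9-luc cells per well, rest 2 h at 37 °C; add compound in DMSO; incubate 24 h; add luciferase reagent, 10 min ambient; read luminescence.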
Numbers without * were called inactive; ? = inconclusive; · = not tested or not shown; [ ] = another dose, or the depositor's remark. A selection: hits, their analogues and other compounds. The true share with any hit is near 7.4%. Calls follow the shape of the dose curve; as a rule, active = well fitted curve in the direction sought with a large enough effect; inconclusive = small, poorly fitted or top-dose-only effect, or another doubt; inactive = no such curve, though single readings can be large; an effect the other way counts as inactive or inconclusive. Potency is read from the fitted curve at half-maximal effect.

SMILES | FLuc modulator | NPC1 promoter act | SMN2 splice up | ELG1 genotox | Rab9 promoter act
CCN(CC)S(=O)(=O)c1ccc(C)c(NC(=O)Cn2c(=O)cnc3ccccc32)c1 | -6% | -5% | -32% | -6% | 4%
O=C1N=c2ccccc2=C1c1sc(NS(=O)(=O)Cc2ccccc2)nc1O | 11µM* | 2% | · | 4% | -3%
Cc1cc(C)nc(SC(C)CNS(=O)(=O)c2ccccc2)n1 (centres undefined) | -1% | -5% | 0% | 2% | -1%
COc1ccc(/C=N/NC(=O)c2cccc(NC(=O)c3ccc(Cl)cc3)c2)c(OC)c1 | 2.7µM* | 24% | ? | 3% | ?
O=C(Nc1nc2c(s1)CCCC2)c1cc(-c2ccccc2)nc2ccccc12 | ? | -10% | -7% | 0% | -11%
Cc1nc2cc(NC(=O)Nc3nccs3)ccc2n1C | 4.3µM* | 1.4µM* | 14µM* | 2.6µM* | 1.4µM*
Cc1ccc(-c2nc3ccsc3c(=O)o2)cc1 | 2.7µM* | 2.8µM* | 105% | 18µM* | 2.5µM*
CC(=O)c1ccc(OCc2cc(C(=O)N(C)CCOc3ccc(C)cc3)no2)cc1 | 9.5µM* | 2.5µM* | · | 2.9µM* | 4µM*
N/C(=N\OC(=O)c1ccccc1Cl)c1ccncc1 | ? | 26% | · | -15% | 4%
COc1ccc(CC(=O)OCC(=O)NCc2ccc3c(c2)OCO3)cc1OC | · | · | · | -2% | ·
COc1ccc2[nH]c(C(=O)O)c(CCNC(=O)/C=C/c3ccc(O)c(OC)c3)c2c1 | ? | -4% | · | 1% | 3%
C[C@H]1NS(=O)(=O)c2ccc(Br)cc2O[C@H]1c1ccccc1 | · | · | · | 2% | ·
COc1cccc(-c2cc(C(=O)O)no2)c1 | ? | -1% | -2% | -2% | -2%
COC(=O)N/N=C/c1ccc(Oc2ccccc2)cc1 | 15µM* | ? | 11µM* | ? | ?
COc1cc(/C=N/NC(=O)C(N)=O)ccc1OC(=O)c1cccs1 | -1% | -2% | 6% | 1% | -3%
COc1nc(-c2ccccc2)ccc1-c1noc(-c2ccc(F)cc2)n1 | 4% | 0% | 12% | -1% | 11%
O=C(N=C1SCC(=O)N1c1ccccc1Cl)c1ccccc1 | ? | ? | 13µM* | ? | 2µM*
Cc1cccc(Nc2nc3ccccc3s2)c1C | 2.4µM* | 3.2µM* | 10µM* | 6.5µM* | 2.5µM*
O=C(/C=C/c1ccc(Cl)cc1)NC1CC2CCC1C2 (centres undefined) | 24µM* | 7% | 3% | ? | 11%
CCOCCc1nnc(NC(=O)CCS(=O)(=O)c2ccccc2)s1 | 2% | -3% | · | -4% | 3%
C=CCNc1nc(-c2ccc(OC)cc2OC)cs1 | 12µM* | 2.8µM* | ? | ? | 3.2µM*
CCc1ccccc1-n1nnc(-c2nc(-c3ccccc3F)no2)c1C | 1.2µM* | · | · | · | ·
COCCn1c(-c2cc(OC)c(OC)c(OC)c2)nc2oc3ccccc3c(=O)c2c1=O | 0% | -1% | 14µM* | -9% | 2%
Cc1ccc(NC(=O)c2cccs2)cc1NC(=O)c1cccc(F)c1 | ? | -1% | · | -5% | 3%
CC(C)c1nc(-c2ccc([N+](=O)[O-])cc2)cs1 | 17µM* | 11% | 13% | 8% | 20%
SMILES | FLuc modulator | NPC1 promoter act | SMN2 splice up | ELG1 genotox | Rab9 promoter act
Cc1cc(OCC(=O)N(C)Cc2ccccc2)ccc1Br | 17µM* | ? | · | 8% | ?
CCOC(=O)C1=C(C)Nc2ccc(C)cc2S1 | ? | 15% | -9% | 0% | 4%
O=C(N/N=C/c1cccnc1)c1ccc([N+](=O)[O-])cc1 | 15µM* | -4% | -12% | 0% | -2%
Nc1ccc(C(=O)Nc2ccc3nc(-c4cccnc4)[nH]c3c2)cc1 | 17µM* | -6% | 13% | 2% | 6%
Cc1cccc(C(=O)Nc2ccc(N3CCN(S(C)(=O)=O)CC3)cc2)c1 | ? | 4.5µM* | ? | 14% | 4µM*
COc1ccc(C(=O)Nc2ccc3oc(-c4ccc(OC)cc4)nc3c2)cc1 | -13% | · | · | · | ·
Cc1ccccc1CN1CCc2cc([N+](=O)[O-])ccc21 | -6% | -4% | · | -5% | -1%
